Results as given in PubChem BioAssay (NCI).
Several values for one entry are separate records, joined by “and”; a condition that tells them apart may be missing. Equal values may be shown once. This is part of a sample that, as a whole, favours compounds with a hit. Of some 83,000 tested, about 20% had one in any assay.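 Single-dose data. Exposure time 48 hours. Values below 10 considered active.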 Activity calls are given as the source filed them.

Assays:
Test in all cases: NCI-60 one-dose screen, 48 h (100 = growth as untreated, 0 = no growth, -100 = all killed)
Details in all cases: 10 µM unless noted
[1] = tested on: SK-MEL-2 melanoma
[2] = tested on: EKVX NSCLC
[3] = tested on: SN12C renal
[4] = tested on: UO-31 renal
[5] = tested on: TK-10 renal
[6] = tested on: ACHN renal
[7] = tested on: CAKI-1 renal
[8] = tested on: A498 renal
[9] = tested on: CCRF-CEM leukemia
[10] = tested on: MOLT-4 leukemia
[11] = tested on: SR leukemia
[12] = tested on: RPMI-8226 leukemia
[13] = tested on: OVCAR-8 ovarian
[14] = tested on: OVCAR-5 ovarian
[15] = tested on: OVCAR-4 ovarian
[16] = tested on: SK-OV-3 ovarian
[17] = tested on: IGROV1 ovarian
[18] = tested on: OVCAR-3 ovarian
[19] = tested on: HS 578T breast
[20] = tested on: NCI/ADR-RES ovarian

Measured: growth

CN(C)c1ccc2nc3ccc(=O)cc-3sc2c1
7.73% (active) and 17.9% (inactive): [11]
active: [15] 2.9% | [18] -7.17% and -6.79%
28.1% (inactive) and 6.61% (active): [13]
inactive: [1] 13.8% and 35.6% | [2] 41.3% | [3] 41.9% and 34.5% | [4] 14.8% and 31.4% | [5] 60.9% and 67.4% | [6] 20% and 21.7% | [7] 34.1% and 22.3% | [8] 85.7% | [9] 13% and 20.1% | [12] 12.8% and 13.8% | [14] 86.6% and 88.5% | [16] 81.7% and 93.7% | [17] 50.2% and 57.1% | [19] 79.4% and 79.2% | [20] 14.7% and 46.2%
-18.7% (active) and 20.2% (inactive): [10]

Cc1[nH]c(C(=O)Nc2nc3ccc(NC(=O)CCN)cc3s2)c(Cl)c1Cl
active: [11] 6.56%
inactive: [1] 96.4% | [2] 76.3% | [3] 65.4% | [4] 80.4% | [5] 113% | [6] 43.2% | [7] 31.5% | [8] 65.3% | [9] 15.3% | [10] 12.9% | [12] 78.4% | [13] 56.1% | [14] 92.5% | [15] 44.8% | [16] 107% | [17] 68.4% | [18] 77.3% | [19] 90.8% | [20] 58.4%

O=C(O)C1C2CCC1C(O)C2 (stereo not given)
inactive: [1] 97.7% and 95.5% | [2] 110% | [3] 104% and 102% | [4] 81.6% and 82% | [5] 93.1% and 98.2% | [6] 106% and 104% | [7] 100% and 98.3% | [8] 116% and 113% | [9] 101% and 93.9% | [10] 93.6% and 93.5% | [11] 96.2% and 88.2% | [12] 104% and 90.5% | [13] 100% and 98.1% | [14] 96.5% and 96.2% | [15] 106% and 108% | [16] 105% and 98.8% | [17] 124% and 112% | [18] 108% and 96.9% | [19] 110% and 109% | [20] 96.7% and 98.2%

Cc1ccc(NC(=O)c2sc3nc(C)c(C(=O)c4ccccc4)cc3c2N)cc1
active: [8] 4.97%
inactive: [1] 93.8% | [2] 72.4% | [3] 95.8% | [4] 89.4% | [5] 99.5% | [6] 92.8% | [7] 76.1% | [9] 94.3% | [10] 104% | [11] 45.2% | [12] 90.1% | [13] 94.6% | [14] 97.6% | [15] 89.3% | [16] 45.8% | [17] 95% | [18] 94.8% | [19] 75.9% | [20] 95.2%

C/C(=C(\c1ccc(OCCN2CCOCC2)cc1)c1ccc(OC(=O)C2CCCCC2)cc1)c1ccc(Cl)cc1
active: [9] -24.6%
inactive: [1] 92.6% | [2] 94.1% | [3] 94.7% | [4] 81.8% | [5] 96.4% | [6] 104% | [7] 77.9% | [8] 92.6% | [10] 91.1% | [11] 94.2% | [12] 44.8% | [13] 101% | [14] 95.6% | [15] 111% | [16] 96.6% | [17] 103% | [18] 97% | [19] 97.9% | [20] 98%

Clc1cccc(Nc2ncnc3ccc(-c4cncc(-n5cnnn5)c4)cc23)c1
active: [5] 7.65% | [8] -7.13% | [16] -4.88%
inactive: [1] 106% | [2] 26.6% | [3] 75% | [4] 32.1% | [6] 28.9% | [7] 24.3% | [9] 75.2% | [10] 58.9% | [11] 71.2% | [12] 35.5% | [13] 75.1% | [14] 65.2% | [15] 90.2% | [17] 26.1% | [18] 66.1% | [19] 67.2% | [20] 76.4%

Nn1c(-c2ccc(Cl)cc2)nc2c(-c3ccc(Cl)cc3)nc3ccc(Cl)cc3c2c1=O
active: [2] 6.86% | [3] -3.15% | [4] -24.9% | [5] 0.823% | [6] 4.66% | [9] -15.8% | [11] -62.1% | [15] -78.1% | [17] 7.14% | [18] -81.5% | [19] -14.1%
inactive: [1] 73.3% | [7] 14.7% | [8] 21.3% | [10] 32.3% | [12] 30.1% | [13] 11.6% | [14] 68.7% | [16] 20.3% | [20] 52.4%

CC(=O)N1N=C(c2ccc(Nc3nc(Nc4ccc(F)cc4)nc(Nc4ccc(F)cc4)n3)cc2)CC1c1ccccc1 (stereo not given)
active: [9] -14.7%
inactive: [1] 59.9% | [2] 105% | [3] 112% | [4] 80.2% | [5] 97.6% | [6] 84.6% | [7] 114% | [8] 85.5% | [10] 70.2% | [11] 23.3% | [12] 33.9% | [13] 83% | [14] 72.3% | [15] 95.3% | [16] 89.2% | [17] 117% | [18] 141% | [19] 94.8% | [20] 72.8%

COc1cc(/C=C2\CCC/C(=C\c3cc(CN4CCCC4)c(O)c(OC)c3)C2=O)cc(CN2CCCC2)c1O
active: [10] 4.58% | [11] 8% | [13] 8.24% | [18] 6.05%
inactive: [1] 82.6% | [2] 32.4% | [3] 30.3% | [4] 47.4% | [5] 70.1% | [6] 48.2% | [7] 55.2% | [8] 85.3% | [9] 17.6% | [12] 14.2% | [14] 39.9% | [15] 47.1% | [16] 102% | [17] 52.7% | [19] 63.7% | [20] 59.8%

Nc1nc(Nc2cccnc2)sc1C(=O)c1ccccc1F
active: [4] 9.16% | [6] 9.23% | [7] -3.89% | [9] 4.65% | [18] 9.96%
inactive: [1] 48.5% | [2] 50.7% | [3] 36.8% | [5] 54.6% | [8] 26.4% | [10] 26.8% | [11] 19.1% | [12] 17.7% | [13] 31.8% | [14] 26.2% | [15] 80.7% | [16] 85.9% | [17] 21.3% | [19] 58.1% | [20] 48.3%

CCN1CCN(CC(=O)Nc2nc3ccc(NCc4ccc(C)cc4)cc3s2)CC1
active: [11] 7.22%
inactive: [1] 75.8% | [2] 72.6% | [3] 63.3% | [4] 61.6% | [5] 93.6% | [6] 85.6% | [7] 50.7% | [8] 94% | [9] 55.8% | [10] 50.5% | [12] 48.8% | [13] 85.9% | [14] 80.5% | [15] 75% | [16] 91.5% | [17] 91.4% | [18] 70.3% | [19] 84.9% | [20] 81.8%

Cc1ccc(/C=C/c2c(C(=O)/C=C/c3ccccc3)c(C)nc3ccccc23)cc1
inactive: [2] 46.5% | [3] 36.9% | [4] 18.4% | [5] 29.3% | [7] 22.3% | [8] 59.3% | [11] 12.7% | [15] 39.9% | [16] 70.1% | [17] 11.3% | [19] 35.6%
active: [1] 2.34% | [6] 8.19% | [9] 5.43% | [10] 6.13% | [12] -7.87% | [13] 1.99% | [14] 1.05% | [18] -22% | [20] 8.38%

Cc1ccc(/C=C2\COc3ccc(O)c(O)c3C2=O)cc1
inactive: [1] 48.8% | [2] 28.2% | [11] 18% | [15] 15.7% | [16] 50% | [19] 20.5%
active: [3] -77.6% | [4] -97.3% | [5] 8.12% | [6] -77.6% | [7] -27.6% | [8] 6.45% | [9] 3.17% | [10] 1.48% | [12] -12.6% | [13] 4.95% | [14] -22.1% | [17] -37.4% | [18] -21.3% | [20] 3.13%

N#CSc1c[nH]c2ccc(/C=C/C(=O)/C=C(/C=C/c3ccc4[nH]cc(SC#N)c4c3)OB(F)F)cc12
active: [1] -30.3% | [2] -5.64% | [3] -38.1% | [4] -99.3% | [5] -0.38% | [6] -86.4% | [7] -71.5% | [9] -27.7% | [10] -37.9% | [11] -25.1% | [12] -12.2% | [13] -21.6% | [15] 1% | [17] -55.5% | [18] -52.8%
inactive: [8] 69.1% | [14] 17% | [16] 98.4% | [19] 26.8% | [20] 10.9%
